Inconclusive results are not listed. Where a call stands in place of a potency, no number is given. Active and inactive are the calls of the source. Calls follow the shape of the dose curve; as a rule, active = well fitted cell-killing curve with a large enough effect in the repeat runs; inconclusive = weak or mixed curves, or effect the other way; inactive = no such curve, though single readings can be large or run the other way.
Assay: qHTS assay to identify small molecule agonists of the RXR signaling pathway - cell viability counter screen (AID 1159529); also: nearly all actives have a fitted effect of over 50% in size
Conditions: RXR-alpha-bla HEK293T viability, CellTiter-Glo, 16 h; series mostly up to 76.8 µM
Excerpt: National Center for Advancing Translational Sciences [NCATS]
NIH Chemical Genomics Center [NCGC]
U.S. Environmental Protection Agency [EPA]
National Institutes of Environmental Health Sciences [NIEHS]
National Toxicology Program [NTP]
U.S. Food and Drug Administration [FDA]
The Retinoid X receptor (RXR), a nuclear hormone receptor expressed in liver, spleen, placenta, epidermis, central nervous system. These receptors are able to form homo and heterodimers with other nuclear receptors and due to this heterodimerizing ability, RXR functions as master regulators producing diverse physiological effects. Three subtypes of RXR exist; alpha, beta and gamma. Retinoid X receptor alpha (RXR-alpha) has potential roles in metabolic signaling pathways, skin alopecia, dermal cysts, cardiac development, insulin sensitization etc. Therefore screening environmental chemicals on RXR-alpha signaling can be used for the studies focused on such therapeutic applications. For quantification of RXR-alpha ligands signaling, GeneBLAzer RXR alpha-UAS-bla HEK 293T (Life Technologies, Carlsbad, CA) cells containing a beta-lactamase reporter-gene under control of Retinoid X receptor-alpha response element were used to screen Tox21 10K library. The cytotoxicity of the Tox21 compound library against the RXR-alpha HEK 293T cell line was tested in parallel by measuring cell viability using CellTiter-Glo assay (Promega Corporation, Madison, WI) in the same wells.
Tox21 Assay Protocol Summary:
RXR-alpha HEK 293T cells were dispensed at 2,000 cells/6 uL of assay medium containing 2% charcoal-stripped FBS using a Multidrop Combi (ThermoFisher Scientific, Waltham, MA) dispenser. The assay was performed in black wall/clear-bottom 1536-well plates (Greiner Bio-One North America Inc. Monroe, NC). Tetraoctyl ammonium bromide was used as a positive control in the cytotoxicity screen. After the assay plates were incubated at 37 C and 5% CO2 for 5 hr, 23 nL of compounds dissolved in DMSO, positive control or DMSO only were transferred to the assay plate by a Pintool station (Kalypsys, San Diego, CA). The assay plates were incubated at 37 C and 5% CO2 for 16 hr. One uL of LiveBLAzer B/G FRET substrate (Life Technologies) was added using a Flying Reagent Dispenser (FRD) (Aurora Discovery, San Diego, CA) and the plates were incubated at room temperature for 2 hr. Fluorescence intensity (405 nm excitation, 460/530 nm emission) was measured using an Envision plate reader (PerkinElmer, Shelton, CT). For cytotoxicity, 4 uL/well of CellTiter-Glo reagent was added into the assay plates using an FRD. After 30 min incubation at room temperature, the luminescence intensity was measured using a ViewLux plate reader (PerkinElmer).

SMILES	Potency
O=C(Nc1ccccc1)c1ccccc1I	inactive
CC1CCCCC1NC(=O)Nc1ccccc1 (stereo not given)	inactive
O=C(Oc1ccc(Br)cc1)N1CCN2CCC1CC2	inactive
CCCSC(=O)Cl	inactive
COC(=O)C(C)Oc1ccc(Oc2ccc(Cl)cc2Cl)cc1 (stereo not given)	inactive
Cc1nc(N)nc(N)n1	inactive
Nc1ccccc1Cl	inactive
[Cl][Sn]([Cl])([Cl])[Cl]	inactive
O=C1OC(c2ccc(O)c(S(=O)(=O)O)c2)(c2ccc(O)c(S(=O)(=O)O)c2)c2c(Br)c(Br)c(Br)c(Br)c21	inactive
N#CC(O)c1ccccc1 (stereo not given)	inactive
CCOC(=O)N(C)C(=O)CSP(=S)(OCC)OCC	inactive
CC(C)(C)OC(=O)c1ncn2c1[C@@H]1CCCN1C(=O)c1c(Br)cccc1-2	inactive
O=CNC(N1CCN(C(NC=O)C(Cl)(Cl)Cl)CC1)C(Cl)(Cl)Cl (stereo not given)	inactive
COCC(=O)N(c1c(C)cccc1C)N1CCOC1=O	inactive
N#CCCC#N	inactive
CCC(=O)C(CCN(C)C)(c1ccccc1)c1ccccc1	inactive
COc1cc(OC)nc(NC(=O)NS(=O)(=O)c2ncccc2C(=O)N(C)C)n1	inactive
CCC1(c2ccccc2)C(=O)N=C(O)NC1=O (stereo not given)	inactive
CC1COC2(c3ccccc3Cl)c3cc(Cl)ccc3NC(=O)CN12 (stereo not given)	inactive
CNC(=O)Oc1cccc(C(C)C)c1	inactive

SMILES	Potency
Nc1cnn(-c2ccccc2)c(=O)c1Cl	inactive
CNC(=O)Oc1ccccc1C1OCCO1	inactive
CCSC(=O)N(CC)C1CCCCC1	inactive
CN/C(=N\[N+](=O)[O-])NCC1CCOC1 (stereo not given)	inactive
CCOC(=O)C(c1c(O)c2ccccc2oc1=O)c1c(O)c2ccccc2oc1=O	inactive
O=C(Nc1ccccc1)N(Cc1ccc(Cl)cc1)C1CCCC1	inactive
CCOP(=S)(OCC)Oc1cc(-c2ccccc2)on1	inactive
CNC(=O)N(C)c1nc2ccccc2s1	inactive
CCCCC(=O)Cl	inactive
COC(=O)C1=CCCN(C)C1	inactive
O=C1CN=C(c2ccccc2)c2cc([N+](=O)[O-])ccc2N1	inactive
C=CC1CC=CCC1 (stereo not given)	inactive
CN1CCN(C(=O)O[C@H]2c3nccnc3C(=O)N2c2ccc(Cl)cn2)CC1	inactive
OC(Cn1cncn1)(c1ccc(F)cc1)c1ccccc1F (stereo not given)	inactive
COc1cc(OC)nc(Sc2cccc(Cl)c2C(=O)O)n1	inactive
CNNC	inactive
O=c1oc2ccccc2c(O)c1C1CCCc2ccccc21 (stereo not given)	inactive
CCC(Cl)[N+](=O)[O-] (stereo not given)	inactive
CC(C)CP(=S)(S)CC(C)C	inactive
COc1cc(C[C@@H](C)N)c(OC)cc1C	inactive

Reference: PubChem BioAssay (Tox21)
